Data from PubChem BioAssay (EPA / NIEHS).
Records with an inconclusive call do not appear. The source made the active and inactive calls. Rule for the calls: active = hit-call score of the fitted dose curve at least 0.9, where 1 is the maximum; inconclusive = response in the unintended direction; inactive = score below 0.9.

Experiment: IUF_NPC2-5_cytotoxicity_72hr: Cytotoxicity Assessment at 72 hours in the Leibniz Research Institute for Environmental Medicine (IUF) Neural Progenitor Cell Migration and Differentiation Assay for Cytotoxicity (NPC2-5) (AID 2284306);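 note: LDH release into supernatant measured by resorufin fluorescence marking membrane damage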
Procedure: IUF_NPC2-5 is a cell-based, multiplexed assay that uses hNPC, a human primary neural progenitor cells, with measurements taken at 72 or 120 hours after chemical dosing in a 96-well plate. Human neural progenitor cells (hNPC) are generated from human fetal brain cortex at gestational week (GW) 16-19. In the neural progenitor cell migration and differentiation assay (NPC2-5), hNPCs grown as spheres are plated on an extracellular matrix and migrate and differentiate out of the sphere core. The processes radial glia migration, neuronal and oligodendrocyte migration as well as neuronal differentiation, neuronal morphology and oligodendrocyte differentiation are studied using automated phase contrast imaging and automated fluorescence imaging in combination with high content image analysis. In parallel, the cell viability is assessed using an alamar blue viability assay and the cytotoxicity using a lactate dehydrogenase dependent membrane integrity assay.IUF_NPC2-5_cytotoxicity_72hr is one of 12 assay components measured from the IUF_NPC2-5 assay. It is designed to measure the cytotoxicity at 72 hr as assessed by membrane integrity related to the LDH dependent reduction of resazurin to resorufin in the supernatant of each well. The cytotoxicity is measured as fluorescence signal (relative fluorescence unit) in a multiplate reader. Data from the IUF_NPC2-5_cytotoxicity_72hr component was analyzed at the endpoint IUF_NPC2-5_cytotoxicity_72hr in the positive analysis fitting direction relative to the dynamic range and baseline of activity. Using a type of viability reporter, gain-of-signal activity can be used to understand cytotoxicity effects.
Culture protocol: After the cell expansion period the cells are cultured for up to four weeks in which they are passaged every week as described in 3.6. Between one to three days after passaging spheres at a size of 0.3 mm are picked for the test method. For the assessment of neural progenitor cell migration and differentiation, the spheres are plated on poly-D-lysine/laminin coated 96-well flat bottom plates in differentiation medium (N2) to initiate migration and differentiation. Thereby one 0.3 mm big sphere is plated in the middle of a well. The differentiation medium consists of DMEM and Ham's F12 at a ratio of 3 to 1 supplemented with 1% N2 and 1% penicillin and streptomycin. Within 5 days NPCs radially migrate out of the sphere core and differentiate into radial glia cells (nestin positive), neurons (TUBB3 positive), oligodendrocytes (O4 positive) and astrocytes (GFAP positive). Cultivation during the test method is performed at 37C and 5% CO2 at a ph of 7.2-7.6.Exposure: 0.3 mm big hNPC are plated in the already prepared test conditions. Exposure starts at day 0 of differentiation and is continued over five days of differentiation until the experiment is terminated. Cells are fed with fresh medium at day 3 of differentiation. Therefore, half of the test condition solution (e.g. solvent control or compound dilution) is replaced by freshly prepared test condition solution.Test Method: Migration distance and cytotoxicity is determined after 72 hours based on brightfield images of each well. The assay is terminated by the assessment of cell viability and cytotoxicity as well as cell fixation after 120 h. Immunocytochemistry is performed for Hoechst positive nuclei, TUBB3 positive neurons and O4 positive oligodendrocytes. On the ICC images, migration after 120 hours, neuronal and oligodendrocyte number, neuronal morphology and neuron/oligodendrocyte specific migration is assessed. immunocytochemical staining (ICC) generates an image for each sphere. The plates are scanned using an automated high content imaging device and all nuclei and their positions are determined automatically based on their intensity and size. Images are imported to the Omnisphero software to run the image analysis that measures the following endpoints. […]

| Compound | outcome | AC50 |
| --- | --- | --- |
| [O-][Cl+]O | inactive |  |
| COC(=O)Nc1nc2ccccc2[nH]1 | inactive |  |
| COP(=S)(OC)SCN1C(=O)c2ccccc2C1=O | inactive |  |
| CCCCOC(=O)c1ccccc1C(=O)OCc1ccccc1 | inactive |  |
| CNC(=O)Oc1cccc2c1OC(C)(C)C2 | inactive |  |
| CCC[CH2][Sn]([Cl])([CH2]CCC)[CH2]CCC |  | 0.31 µM (active) |
| O=P(OCCCl)(OCCCl)OCCCl | inactive |  |
| OCCOCCO | inactive |  |
| CC(C)COC(=O)c1ccccc1C(=O)OCC(C)C | inactive |  |
| CC(C)(C)C(O)(CCc1ccc(Cl)cc1)Cn1cncn1 (stereo not given) | inactive |  |
